ROC1-CUL1 inh = blocks human RBX1-Cullin-1 di-ubiquitin formation; in vitro K48 di-Ub FRET, acceptor:donor ratio, 45 min; 140,000 tested, 0.6% active; P62877+Q13616; inhibition, % at 10 µM; in the data active means inhibition above about 25%
Numbers without * were called inactive. This is one part of a sample in which hits are shown more often than they occur.

SMILES	ROC1-CUL1 inh
CCOc1ccccc1-c1nc(CN(C)CC2CC(=O)N(CC)C2)c(C)o1 (stereo unspecified)	9
COc1cc(/C=C2\C(=O)NN(c3ccccc3)C2=O)cc(Cl)c1OCc1ccc(Cl)c(Cl)c1	57*
O=C1NC(=S)N(c2cccc(Cl)c2Cl)C(=O)/C1=C/c1cn(Cc2ccc3ccccc3c2)c2ccccc12	-15
Cc1nnc(Cl)c2ccccc12	-3
COc1ccc(C(=O)c2coc3c2cc(O)c2ccccc23)cc1	13
Cc1cccc2c1[nH]c1nc(N/N=C\c3ccc(OCc4ccccc4)cc3)nnc12	-2
CCOc1cc(/C=C2\C(=O)N(c3ccccc3)C(=S)N2c2ccc(CC)cc2)c(Br)cc1O	3
Cc1nc2ncccn2c1-c1csc(Nc2cccc(Cl)c2C)n1	-6
Cc1cc(C)n(-c2ncc(Br)cn2)n1	2
Clc1ccc2c(NCCN3CCN(CCCCCCCN4CCN(CCNc5ccnc6cc(Cl)ccc56)CC4)CC3)ccnc2c1	27*
C=CCn1c(CNc2cccc3ccccc23)nnc1SCC(=O)N/N=C/c1ccc(OC)cc1OC	7
Cc1ccc(C)c(NC(=O)C2CCN(S(=O)(=O)N(C)C)CC2)c1	3
COc1cc(NS(=O)(=O)c2ccc(NC(=O)Nc3cccc(Cl)c3)cc2)nc(OC)n1	-5
N#Cc1c(N)[n+]([O-])c2cc(NCCO)c(F)cc2[n+]1[O-]	28*
CN(C)S(=O)(=O)N1CCC(C(=O)Nc2ccc(F)c(F)c2)CC1	-2
CCOc1cc(/C=C2/C(=O)N(c3cccc(C(=O)O)c3)N=C2C)ccc1OCC(=O)Nc1ccccc1	36*
O=C(c1ccc(Br)cc1)c1sc(N2CCCCC2)nc1-c1ccccc1	-8
Oc1ccc(NCc2ccccc2OCc2ccccc2F)cc1	10
CC1(C)COC2(NC1=O)c1ccccc1-c1ccccc12	10
CC(NC(=O)c1ccco1)c1ccc(Cl)cc1 (stereo unspecified)	6
O=C(Nc1nc(C23CC4CC(CC(C4)C2)C3)cs1)c1cc2ccccc2oc1=O	9
CC1=NN(c2ccccc2)C(=O)C1C(c1ccc(Cl)cc1)C1C(=O)N(c2ccccc2)N=C1C (stereo unspecified)	61*
